Most compounds without a hit are left out; they make up all but 19% or so of the library.
TDP1 block: qHTS Assay for Inhibitors of Tyrosyl-DNA Phosphodiesterase (TDP1) | Tyrosyl-DNA phosphodiesterase 1 (Homo sapiens), Q9NUW8 | recombinant TDP1, AlphaScreen DNA substrate cleavage | Potency, µM (series often up to 130 µM), inactives show top-dose activity change, negative = inhibition, actives largely listed as inhibitors | 350,000 compounds, 0.28% hits | AID 485290, 2010; also: potency is read from the fitted curve at half-maximal effect; nearly all actives have a fitted effect of over 40% in size
Target sequence (Q9NUW8 whole entry, looked up): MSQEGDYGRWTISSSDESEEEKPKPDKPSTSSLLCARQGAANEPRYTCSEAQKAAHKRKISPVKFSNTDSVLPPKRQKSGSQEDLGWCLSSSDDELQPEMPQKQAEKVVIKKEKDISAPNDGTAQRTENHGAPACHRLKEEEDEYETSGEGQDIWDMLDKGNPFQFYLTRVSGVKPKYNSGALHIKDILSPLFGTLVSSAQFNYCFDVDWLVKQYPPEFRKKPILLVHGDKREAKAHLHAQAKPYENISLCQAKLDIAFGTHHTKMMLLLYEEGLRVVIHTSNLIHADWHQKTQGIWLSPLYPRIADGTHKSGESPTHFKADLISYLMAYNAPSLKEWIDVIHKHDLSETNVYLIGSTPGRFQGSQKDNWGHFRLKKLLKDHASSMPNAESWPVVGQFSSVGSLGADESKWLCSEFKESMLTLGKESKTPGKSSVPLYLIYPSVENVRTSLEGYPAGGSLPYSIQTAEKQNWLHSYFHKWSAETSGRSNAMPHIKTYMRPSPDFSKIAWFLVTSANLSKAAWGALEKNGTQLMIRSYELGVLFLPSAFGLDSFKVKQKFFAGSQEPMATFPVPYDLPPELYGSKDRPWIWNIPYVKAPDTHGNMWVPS
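Enzyme-compound mixtures sat 15 min at room temperature, followed by a 5 min reaction with 15 nM final substrate and 10 min with AlphaScreen beads. Recombinant human Tdp1 was used at 1 nM final.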
TDP1 cell noCPT: qHTS for Inhibitors of human tyrosyl-DNA phosphodiesterase 1 (TDP1): qHTS in cells in absence of CPT. DT40 Tdp1-/- hTDP1 cells, no CPT, ATP luminescence, 48 h. Potency, µM (titrated, usually from 46.2 µM), for the others: at the highest dose activity change, negative = growth inhibition, actives largely listed as inhibitors. 420,000 compounds, 15% hits; also: potency is read from the fitted curve at half-maximal effect; nearly all actives have a fitted effect of over 55% in size
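Seeded 400 DT40-hTDP1 cells/well (vehicle DMSO, no 20 nM CPT); pinned compounds; ≥48 hr at 37 °C; CellTiter-Glo luminescence as viability measure.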
Giardia kill: Small Molecules that selectively kill Giardia lamblia: qHTS; AID 540267, 2011; 340,000 compounds, 0.15% hits; Giardia lamblia trophozoite viability; activity change, % at 7.66 µM, hits read low; in the data active = activity change below about -80%; inconclusive = between about -30% and that limit;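 also: parasites exposed to compound for two days anaerobically before the ATP read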
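Anaerobic 48 hrs incubation at 37 deg C of 100 trophozoites/well with test compounds; ATPLite 1-Step luminescence, 15-30 min RT, reports cellular ATP as viability.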
ELG1 DNA repair: qHTS screen for small molecules that inhibit ELG1-dependent DNA repair in human embryonic kidney (HEK293T) cells expressing luciferase-tagged ELG1. HEK293T ELG1-luciferase reporter, luminescence, 16 h; DNA damage induced by 5-fluorouridine. Potency, µM (series often up to 46.1 µM), inactives show top-dose activity change, negative = inhibition, usual class: inhibitors. 330,000 compounds, 2.3% hits; also: potency is read from the fitted curve at half-maximal effect; nearly all actives have a fitted effect of over 55% in size
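Overnight (16 hr) co-exposure of 2,000 cells/well to 5-fluorouridine and compound at 37 °C preceded detection. Luciferase was quantified via ONE-Glo luminescence; loss of signal denotes inhibition.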
IL1B secr inh: qHTS for Inhibitors of Inflammasome Signaling: IL-1-beta AlphaLISA Primary Screen; THP-1 LPS/ATP IL-1B secretion, AlphaLISA, 16 h; hits give low values; activity change, % at 57.5 µM; 360,000 compounds, 4.7% hits; AID 743279, 2014; in the data active = activity change below about -50%; inconclusive = mostly about -30% to -49%
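Secreted IL-1B measured by AlphaLISA bead assay after 16 h compound exposure of THP-1 cells; compounds (final up to 57.5 uM) added 1 h before LPS (250 ng/mL) and ATP (1.25 mM) stimulation; lower signal means less secretion.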
TDP1 cell CPT: qHTS for Inhibitors of human tyrosyl-DNA phosphodiesterase 1 (TDP1): qHTS in cells in presence of CPT. AID 686979, 2013. 420,000 compounds, 12% hits. Potency, µM (titrated, usually from 46.2 µM), inactives show at the top dose activity change, negative = growth inhibition, hits mostly inhibitors. chicken DT40 Tdp1-/-;hTDP1 cells + 20 nM CPT, ATP luminescence, 48 h; also: potency is read from the fitted curve at half-maximal effect; nearly all actives have a fitted effect of over 55% in size
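Cell growth measured by CellTiter-Glo luminescence after a minimum 48 h, 37 C compound exposure with 20 nM CPT in Tdp1-knockout DT40 cells stably expressing hTDP1, seeded 400/well; qHTS titration format.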
The depositor's hits bear a star; i = inactive; ? = inconclusive; . = no result given; [ ] = dose if it differs, or a comment. Unless noted, calls follow the shape of the dose curve; as a rule, active = well fitted curve in the direction sought with a large enough effect; inconclusive = small, poorly fitted or top-dose-only effect, or another doubt; inactive = no such curve, though single readings can be large; an effect the other way counts as inactive or inconclusive. % is scaled to controls: 0 for no effect and ±100 for the full control effect.

SMILES | TDP1 block | TDP1 cell noCPT | Giardia kill | ELG1 DNA repair | IL1B secr inh | TDP1 cell CPT
Cc1ccc(NC(=O)C2CCN(S(=O)(=O)c3cnc[nH]3)CC2)cc1C | 5% | -1% | -5 | -1% | 19 | -8%
CC(=O)N1CC2([N+](=O)[O-])CN(C(C)=O)CC([N+](=O)[O-])(C1)C2(C)C | 7% | -1% | -1 | 5% | -18 | -2%
Cc1ccc(-c2nnc(Nc3cccc(Cl)c3)c3ccccc23)cc1S(=O)(=O)N1CCOCC1 | -2%[12.3 µM] | 4.1µM* | . | . | . | 16µM*
CC(C)(CC(=O)N1CCN(c2ccc(Cl)cc2)CC1)CC1=NS(=O)(=O)c2ccccc2N1 | 2% | 12µM* | -3 | ? | -51* | 18µM*
S=C(Nc1ccccc1)Nc1nc2ccccc2n1CCOc1ccccc1 | 12% | 16µM* | -4 | 0% | -106* | 18µM*
COc1ccc(-n2nc([N+](=O)[O-])c(=NCc3cccnc3)n2O)cc1 | 1% | ? | -97* | ? | 23 | 16µM*
CC(C)Nc1cccc(S(=O)(=O)N2CCCN(S(=O)(=O)c3ccc4c(c3)OCCO4)CC2)c1 | 1% | . | . | . | . | .
CCOc1ccc(OCC)c(Nc2nc3ccccc3c3nnc(C)n23)c1 | 6% | ? | . | . | . | 1%
COc1ccccc1CNc1ccnc(-c2cccnc2)n1 | . | -25% | . | . | . | ?
Cc1ccccc1Nc1c(-c2ccc(N3CCOCC3)cc2)nc2ccc(Br)cn12 | 4%[12.3 µM] | 15µM* | . | . | . | 12µM*
O=C(NCc1cccc(Cl)c1)c1cccc(OC2CCN(C(=O)C3CC3)CC2)c1 | 2% | 21µM* | 5 | ? | i | 29µM*
Cc1ccc(C)c(S(=O)(=O)N2CCCCC2CCNC(=O)C(=O)NCc2cccnc2)c1 (stereo not given) | 0% | ? | 0 | 1% | 3 | ?
COC(=O)CCNC(=O)NC(CCC(C)C)c1c(-n2cccc2)sc2c1CCN(C)C2 (stereo not given) | 4% | ? | . | . | . | ?
Cc1cc(NC(=O)CSc2nnc(C)n2-c2ccccc2)no1 | -3% | 11% | 6 | 3% | 36 | -5%
CC(C)(O)CCc1c(-c2ccc(O)cc2O)oc2c3c(cc(O)c2c1=O)OC(C)(C)C=C3 | . | 16µM* | -20 | . | -14 | 12µM*
Cc1ccc(Cl)c2sc(NC(=O)C3=COCCO3)nc12 | 6% | -13% | -14 | ? | -17 | -11%
COc1cc(OC)c(-c2nnc(-c3ccc(OC)c(OC)c3OC)o2)cc1OC | 4% | 13µM* | 9 | ? | -29 | 14µM*
CCn1c(=O)cc(OCC(=O)N2CCCC2)c2ccccc21 | 5% | -21% | 1 | ? | 2 | ?
CC1(C)OC2CC3C4CC(F)C5=CC(=O)C=C[C@@]5(C)[C@@]4(F)C(O)C[C@@]3(C)[C@]2(C(=O)CO)O1 (stereo not given in full) | 18% | 1% | . | . | . | -13%
NC(=O)CSc1ncnc2c1nnn2Cc1ccc(F)cc1 | 1% | ? | 9 | 6% | -96* | 2%
COc1cc(C(=O)Nc2nc(-c3ccc(C)cc3)cs2)ccc1OCC(=O)N1CCOCC1 | 0% | 21µM* | -24 | 21µM* | -11 | 23µM*
CC(=O)N1c2ccccc2CC1C(=O)N1CCN(c2cc(Cl)ccc2C)CC1 (stereo not given) | 9% | ? | . | . | . | ?
CN(C)S(=O)(=O)c1cccc(NC(=S)N/N=C/C(c2ccccc2)c2ccccc2)c1 | -3% | 13µM* | -4 | 13% | 1 | ?
CCCNS(=O)(=O)c1ccc2nc(NC(=O)c3ccc(F)cc3)sc2c1 | 0% | 21µM* | . | . | . | 8.2µM*
O=C(CSc1nc2ccccc2c(=O)n1CCCN1CCOCC1)c1c[nH]c2ccccc12 | 8% | ? | 10 | ? | -110* | ?
SMILES | TDP1 block | TDP1 cell noCPT | Giardia kill | ELG1 DNA repair | IL1B secr inh | TDP1 cell CPT
O=C(NCCc1csc(-c2ccccc2)n1)c1ccco1 | . | ? | 9 | 23% | ? | 18µM*
Cc1ccc(S(=O)(=O)/N=C(/Nc2ccc([N+](=O)[O-])cc2)c2ccccc2)cc1 | 1% | ? | 0 | ? | 12 | 2%
C=CCOC(=O)N[C@H](/C(C(=O)OC)=C(\C)NCc1ccccc1)c1ccc(Br)cc1 | -4% | . | . | . | . | .
Cn1cccc1CC(=O)NNC(=O)Nc1ccccc1F | 3% | 3% | 7 | 9% | 5 | -5%
CCOc1ccc(C(C(=O)NC2CCCC2)N(Cc2ccccc2)C(=O)c2nsc(Cl)c2Cl)cc1 (stereo not given) | 3% | 18µM* | 1 | ? | ? | 21µM*
O=C(c1ccco1)N1CCN(CC(O)Cn2c3ccccc3c3ccccc32)CC1 (stereo not given) | 9% | ? | 12 | ? | -24 | 18µM*
COc1ccc(CCN2CC(C(=O)NCCc3cccc(F)c3)CCC2=O)cc1 (stereo not given) | . | 4% | 21 | 14% | -6 | -6%
O=c1cc(O)c2c(=O)n(Cc3ccccc3)c3ccccc3c2o1 | 4% | 23µM* | -11 | ? | 26 | ?
COc1ccc(OC)c(-c2csc(NC(=O)Cc3cccs3)n2)c1 | 5% | ? | -7 | ? | -17 | -7%
Cc1cc(C)c2nc(Cl)c(CN(Cc3ccco3)C(=O)Nc3ccccc3C)cc2c1 | -4% | 4.6µM* | -22 | -1% | 65 | 5.2µM*
O=C1Nc2c(Cl)cccc2C1=O | . | 23µM* | . | . | 104 | 15µM*
COc1cccc(CNC(=O)Nc2ccc3c(c2)N(C)C(=O)c2ccccc2S3)c1 | 3% | ? | . | . | . | 23µM*
Cc1nc2ccccc2c(=O)n1NC(=O)c1c(O)c2c(n(CC(C)C)c1=O)CCCC2 | 11%[56.1 µM] | 21µM* | 13 | -11% | -2 | ?
CCCCn1nnnc1C(c1ccccc1)N1CCN(c2cccc(C(F)(F)F)n2)CC1 (stereo not given) | . | ? | . | . | -7 | ?
CCOC(=O)[C@]12CCCC=C1N(Cc1ccc(Cl)cc1Cl)C(=O)[C@H](CC(=O)NCCC(C)C)C2 | . | 21µM* | . | . | ? | ?

Bioassay records as filed in PubChem BioAssay.
